Experimental data reported in PubChem BioAssay (NCI).
Compounds without any hit were thinned out: in the full panel of roughly 83,000, 20% have a hit.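 Negative percent growth values reflect cell death: -40 means 40% of the cells present at the start died, and -100 means all died.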 The source made the active and inactive calls. How the source made its calls: active means growth percent below 10; inactive means the rest.

Tests used:
Experiment in all cases: NCI-60 one-dose screen, 48 h (100 = growth as untreated, 0 = no growth, -100 = all killed)
SK-MEL-2 melanoma = details: 10 µM unless noted
EKVX NSCLC = details: 10 µM unless noted
SN12C renal = details: 10 µM unless noted
UO-31 renal = details: 10 µM unless noted
TK-10 renal = details: 10 µM unless noted
ACHN renal = details: 10 µM unless noted
CAKI-1 renal = details: 10 µM
CCRF-CEM leukemia = details: 10 µM unless noted
RPMI-8226 leukemia = details: 10 µM unless noted
OVCAR-8 ovarian = details: 10 µM unless noted
OVCAR-5 ovarian = details: 10 µM unless noted
OVCAR-4 ovarian = details: 10 µM unless noted
SK-OV-3 ovarian = details: 10 µM unless noted
IGROV1 ovarian = details: 10 µM unless noted
OVCAR-3 ovarian = details: 10 µM unless noted
HS 578T breast = details: 10 µM unless noted
NCI/ADR-RES ovarian = details: 10 µM unless noted
MOLT-4 leukemia = details: 10 µM unless noted
SR leukemia = details: 10 µM unless noted
A498 renal = details: 10 µM unless noted

Measured: growth

CCOC(=O)/C=c1\sc2n(c1=O)C1C(NN=2)N(CC)C(=O)N1CC (stereo not given)
inactive: SK-MEL-2 melanoma 76.7% | EKVX NSCLC 81.9% | SN12C renal 71.9% | UO-31 renal 56.2% | TK-10 renal 81.3% | ACHN renal 44.5% | CAKI-1 renal 51.3% | CCRF-CEM leukemia 53.4% | RPMI-8226 leukemia 64.6% | OVCAR-8 ovarian 84.2% | OVCAR-5 ovarian 84.8% | OVCAR-4 ovarian 91.2% | SK-OV-3 ovarian 89.2% | IGROV1 ovarian 59.6% | OVCAR-3 ovarian 14.8% | HS 578T breast 61.5% | NCI/ADR-RES ovarian 53.1%

O=C(Nc1ccc(Cl)cc1)Nc1nc2ccc([N+](=O)[O-])cc2s1
inactive: IGROV1 ovarian 14.7%
active: SK-MEL-2 melanoma -40.8% | EKVX NSCLC 4.04% | SN12C renal -0.314% | UO-31 renal 3.55% | TK-10 renal -20.5% | ACHN renal 0.28% | CAKI-1 renal -16.5% | CCRF-CEM leukemia 4.8% | MOLT-4 leukemia -7.74% | SR leukemia -24.3% | OVCAR-8 ovarian 6.03% | OVCAR-4 ovarian -4.3% | SK-OV-3 ovarian -12.3% | OVCAR-3 ovarian -26.6% | HS 578T breast -15.8% | NCI/ADR-RES ovarian -6.91%

CCOC(=O)C1=C(C)Nc2nc3ccccc3n2C1c1cccc(Br)c1 (stereo not given)
inactive: SK-MEL-2 melanoma 89.9% | EKVX NSCLC 80.2% | SN12C renal 95.1% | UO-31 renal 73.7% | TK-10 renal 113% | ACHN renal 88.9% | CAKI-1 renal 54.5% | MOLT-4 leukemia 69.3% | SR leukemia 25.4% | OVCAR-8 ovarian 96% | OVCAR-5 ovarian 97.1% | OVCAR-4 ovarian 88.9% | SK-OV-3 ovarian 93.6% | IGROV1 ovarian 77.4% | OVCAR-3 ovarian 40.3% | HS 578T breast 79.1% | NCI/ADR-RES ovarian 59%

COC1=C(c2ccccc2)C(=O)C(OC)=C(c2ccccc2)C1=O
active: MOLT-4 leukemia -7.74%
inactive: SK-MEL-2 melanoma 101% | EKVX NSCLC 99% | SN12C renal 102% | UO-31 renal 89.8% | TK-10 renal 107% | ACHN renal 117% | A498 renal 89.7% | CCRF-CEM leukemia 10.9% | SR leukemia 79.8% | RPMI-8226 leukemia 93.5% | OVCAR-8 ovarian 100% | OVCAR-5 ovarian 119% | OVCAR-4 ovarian 59.6% | SK-OV-3 ovarian 81.2% | IGROV1 ovarian 93.2% | OVCAR-3 ovarian 72.6% | HS 578T breast 96.8% | NCI/ADR-RES ovarian 102%

O=c1c2c(O)cccc2oc2c3c(cc(O)c12)O[C@H]1OC=C[C@@H]31
inactive: SK-MEL-2 melanoma 95.5% | EKVX NSCLC 42.8% | SN12C renal 92.6% | UO-31 renal 79.3% | TK-10 renal 89.5% | ACHN renal 74.9% | A498 renal 89.1% | CCRF-CEM leukemia 92.7% | MOLT-4 leukemia 88.5% | SR leukemia 42.6% | RPMI-8226 leukemia 93.7% | OVCAR-8 ovarian 87.8% | OVCAR-5 ovarian 110% | OVCAR-4 ovarian 94.5% | SK-OV-3 ovarian 78.9% | IGROV1 ovarian 77.4% | OVCAR-3 ovarian 106% | HS 578T breast 94.9% | NCI/ADR-RES ovarian 87.9%

C[C@H]1[C@H](C)CC[C@]2(COC(=O)c3cccnc3)CC[C@]3(C)C(=CC[C@@H]4[C@@]5(C)CCCNC(C)(C)[C@@H]5CC[C@]43C)[C@H]12
inactive: SK-MEL-2 melanoma 98.6% | EKVX NSCLC 89.7% | SN12C renal 67.6% | UO-31 renal 59.3% | TK-10 renal 79.9% | ACHN renal 75.7% | CAKI-1 renal 61.5% | CCRF-CEM leukemia 50.1% | MOLT-4 leukemia 44% | OVCAR-8 ovarian 86.2% | OVCAR-5 ovarian 90.9% | OVCAR-4 ovarian 70.5% | SK-OV-3 ovarian 92.5% | IGROV1 ovarian 65% | OVCAR-3 ovarian 68.4% | HS 578T breast 78.8% | NCI/ADR-RES ovarian 88.5%
active: SR leukemia -8.33%

CCOc1ccc2nc(NC(=O)Nc3ccccc3C)sc2c1
inactive: SK-MEL-2 melanoma 48.5% | EKVX NSCLC 72% | SN12C renal 58.7% | UO-31 renal 66.3% | TK-10 renal 64.5% | ACHN renal 67% | CAKI-1 renal 60.9% | CCRF-CEM leukemia 47.7% | MOLT-4 leukemia 34.5% | SR leukemia 24.3% | OVCAR-8 ovarian 74.7% | OVCAR-5 ovarian 80.2% | OVCAR-4 ovarian 80.2% | SK-OV-3 ovarian 82.3% | IGROV1 ovarian 49.5% | OVCAR-3 ovarian 20.7% | HS 578T breast 50.5% | NCI/ADR-RES ovarian 22.8%
